# Peg3 promoter = reduces Peg3 promoter-driven luciferase expression in HeLa; HeLa PEG-Prom luciferase reporter, luminescence, overnight; inhibition, % at 20 µM; 360,000 tested, 1.7% active;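 active = inhibition of at least 50% at 20 µM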
# TROY signal inh = blocks TROY-dependent signaling in reporter cells; Q293 LMP1-TROYcd NF-kB luciferase reporter, 4 h; inhibition, % at 10 µM; 360,000 tested, 0.98% active; AID 1347056;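 active = compounds whose plate-normalised and pattern-corrected inhibition of the luciferase reporter signal at the single screening dose is 50% or more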
# KKLEB tox = reduces viability of KKLEB cystic fibrosis airway cells; 360,000 tested, 0.36% active; activity change (cytotoxicity), % at 5 µM; KKLEB CF airway cells viability, ATPlite luminescence, overnight; hits give low values; cells stimulated with P. aeruginosa culture filtrate; AID 602141;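 active = corrected activity change at or below -50% at 5 µM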
# TWEAK Fn14 block = inhibitors of TWEAK-Fn14 interaction signaling. TWEAK-stimulated Fn14 reporter cells, luciferase luminescence, 8 h. inhibition, % at 10 µM. 360,000 tested, 2% active. AID 1159606; in the data active = inhibition above about 50%
# HIF-2a inh = inhibitors of HIF-2a | 786-0 RCC cells HIF-2a reporter, luciferase luminescence, overnight | inhibition, % at 18.8 µM | 360,000 tested, 0.72% active | AID 624352;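 active = inhibition of the luminescence signal of 40% or more relative to plate controls, in a single-dose primary screen at 18.75 µM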
# CF NFkB inh = blocks PAF-induced NF-kB reporter in cystic fibrosis cells | 360,000 tested, 0.86% active | inhibition, % at 5 µM | KKLEB NF-kB-GFP reporter, GFP fluorescence overnight;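 active = at least 50% inhibition at 5 µM, scaled per plate between neutral and stimulator controls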;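 note: PAF is a Pseudomonas aeruginosa culture filtrate used as stimulus; plate controls were PAF-stimulated DMSO wells for no effect and unstimulated DMSO wells for full effect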
# CF NFkB conf = CF NF-kB inhibition confirmation, single concentration. AID 602472. shares compounds with CF NFkB inh. KKLEB CF airway cells, PAF-induced NF-kB-GFP fluorescence, overnight. inhibition, % at 5 µM. 1,300 tested, 64% active; in the data active = inhibition above about 40%;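 note: stimulus PAF is a Pseudomonas aeruginosa filtrate and not platelet activating factor; plate controls were DMSO wells with stimulus for no effect and unstimulated DMSO wells for full effect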
# * = called active by the depositor; . = not tested or not shown. Sampled rows, rich in hits. Any-hit rate of the full collection: about 4%.
SMILES,Peg3 promoter,TROY signal inh,KKLEB tox,TWEAK Fn14 block,HIF-2a inh,CF NFkB inh,CF NFkB conf
O=C(Nc1cccc(Cl)c1)Nc1ccc(Br)cc1F,-155,11,-43,33,-248,59*,20
Cc1cc(C)cc(N=c2c([N+](=O)[O-])nn(-c3ccc4c(c3)OCCO4)n2O)c1,-59,34,-12,25,-103,20,.
COc1ccc(NC(=O)C(=O)NCC2CCCN2S(=O)(=O)c2cc(C)ccc2C)cc1 (centres undefined),17,15,-12,5,5,-14,.
CC[C@H](C)[C@@H](CNC)NC[C@@H](Cc1ccc(O)cc1)NCC(C)(C)C,-11,-15,-2,-5,3,-35,.
COc1ccc(-c2csc(N(CCc3ccccc3)C(=O)COc3ccccc3)n2)cc1,4,-12,-4,-4,28,-7,.
COc1cccc(-c2ccc3ncnc(NCc4cccnc4)c3c2)c1,29,45,-16,74*,26,71*,83*
CCOC(=O)C1CCCN(Cc2ccc(OC)c(OCc3ccccc3)c2)C1 (centres undefined),13,1,-7,4,27,-13,.
CC(=O)Oc1ccc(N(C(C)=O)S(=O)(=O)c2cccs2)c2ccccc12,8,6,-12,16,-4,56*,67*
Cc1ccc(S(=O)(=O)ON2C(=O)c3cccc4cccc(c34)C2=O)cc1,13,24,4,-1,-1,-11,.
Cc1cc(C)c(C(N)=O)c(Nc2cccc3ccccc23)n1,-4,-8,-8,16,8,50*,24
CN(c1cccc(Cl)c1)S(=O)(=O)c1cccc(C(=O)Nc2nc3ccccc3[nH]2)c1,76*,35,-16,74*,-147,80*,47*
O=C(N/N=C/c1ccc[nH]1)c1ccccc1OCc1ccc(F)cc1,26,11,-8,-13,5,8,.
Nc1nccc(-c2cc(-c3ccc(Cl)cc3Cl)no2)n1,-112,26,-22,78*,-231,51*,27
CCn1c(=O)cc(C(=O)OC)sc1=Nc1ccc(F)c(F)c1,65*,5,-21,46,11,50*,24
COCCCNC(=O)N1c2ccccc2Sc2ccccc21,6,12,2,9,12,5,.
Cc1ccc2c(c1)C(=O)C(=O)N2Cc1ccc(Br)cc1,-26,17,-22,2,-8,62*,81*
CCOc1ccc(C(C(=O)NCC2CCCO2)N(Cc2cccs2)C(=O)c2snc(C(N)=O)c2N)cc1 (centres undefined),48,-7,-30,26,5,72*,72*
O=C(c1nnsc1S(=O)(=O)c1ccc(Cl)cc1)N1CCOCC1,95*,68*,-33,91*,32,90*,96*
CN1CCC(OC(=O)c2cc3cc(Cl)cc(Cl)c3oc2=O)CC1,40,6,6,77*,25,54*,82*
Oc1ccccc1-c1cc(-c2ccccc2)no1,-256,-32,-9,40,-228,-5,.
O=C1NC(c2cccc3ccccc23)Nc2ccc(Cl)cc21 (centres undefined),-13,34,-26,49,2,52*,84*
CC1CCC/C(=N/Nc2nc3ccccc3s2)C1 (centres undefined),-306,23,16,-6,-184,-12,.
Cc1ccc(S(=O)(=O)Nc2ccc3cc([N+](=O)[O-])ccc3c2[N+](=O)[O-])cc1,48,49,-24,36,-26,50*,75*
CC(=O)Nc1nc(C)c(-c2csc(Nc3cccc(C(C)=O)c3)n2)s1,49,-15,-44,23,-10,81*,82*
Cc1ccc(NC(=O)c2cc(C(=O)c3cc(Cl)ccc3O)cn(-c3ccc(C)cc3)c2=O)cc1,45,12,-11,24,-3,55*,56*
SMILES,Peg3 promoter,TROY signal inh,KKLEB tox,TWEAK Fn14 block,HIF-2a inh,CF NFkB inh,CF NFkB conf
N#C/C(=N\Nc1ccc(S(=O)(=O)N2CCOCC2)cc1)C(N)=S,-11,12,-2,32,8,11,.
Fc1ccc(-c2cn3ccccc3n2)cc1,-246,-1,-17,35,-154,-20,.
Cc1cc(C)c(C)c(S(=O)(=O)N(C)CCc2ccccn2)c1C,16,0,0,-7,13,15,.
COc1ccc(CCNC(=O)CSc2nc3scc(-c4ccccc4)c3c(=O)[nH]2)cc1,5,26,1,-2,-11,24,.
O=C(NCC1CCCN1S(=O)(=O)c1ccccc1)c1cccc(Cl)c1 (centres undefined),6,-8,3,7,17,2,.
COc1cc(OC)cc(C(=O)NCC(=O)OCc2ccc(Cl)c(Cl)c2)c1,1,5,-5,-15,-15,16,.
CCC(C)Sc1ccc([C@H]2N[C@@](Cc3ccccc3)(C(=O)OC)[C@H]3C(=O)N(C)C(=O)[C@@H]23)cc1 (some centres undefined),23,-13,8,-19,6,4,.
CCN(CC(=O)Nc1c(F)cccc1F)C(=O)c1ccc(OCc2c(C)noc2C)cc1,0,0,17,-2,11,-9,.
Cc1cc(CN(C)C(=O)c2cc(COc3ccc4ncccc4c3)on2)on1,-27,1,8,27,-50,7,.
COc1ccc(-c2sc3cc4c(cc3c2-c2ccc(OCCN3CCOCC3)cc2)OCO4)cc1,17,-19,-11,12,-5,38,.
NC(=O)c1ccsc1NC(=O)c1ccc([N+](=O)[O-])o1,47,-14,-29,19,-22,59*,-15
Cc1ccc(-c2cc(C(=O)N/N=C/c3c(C)nn(-c4ccccc4)c3C)[nH]n2)cc1,-4,14,-32,40,3,50*,84*
Cc1nc2sc(C(N)=O)c(N)c2c(C)c1CC(=O)c1ccccc1,-110,18,-6,19,-44,59*,75*
COc1ccc(/C=C2\CCC(C3CCCC3)C2=O)cc1 (centres undefined),-308,27,-1,49,-248,7,.
O=C(NCc1ccccc1)C1=C[C@H](c2csc3ccccc23)C[C@H](OCc2ccc(CO)cc2)O1,34,16,-48,33,23,53*,60*
c1ccc(-c2nc3nonc3nc2-c2ccccc2)cc1,9,-6,-17,20,25,72*,66*
CCC1=Nc2cc(C(=O)NCc3ccco3)ccc2Sc2ccc(C)cc21,4,26,-28,12,35,52*,80*
c1csc(CNc2ncnc3ccc(-c4ccoc4)cc23)c1,-11,55*,-7,88*,4,77*,92*
COc1ccc(-c2cc(C(F)(F)F)nc(N3CCN(c4ccc(F)cc4)CC3)n2)cc1OC,20,-6,-34,-10,3,54*,41*
CC(=O)c1ccc(-n2c(C)c(C(C)=O)c3cc(O)ccc32)cc1,18,13,16,43,13,56*,66*
